Screening data deposited in PubChem BioAssay by several laboratories.
Only some compounds are listed: those with a hit (about 1.5% of all), similar ones and a draw of the others.
CRFR2-BP antag: blocks CRF-induced signaling of the CRF-BP/CRF-R2 complex; HEK293 CRF-R2/CRF-BP, CRF-induced calcium fluorescence; inhibition, % at 11.8 µM; actives 0.59% (n = 350,000);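 active = inhibition of the ligand-induced calcium signal above about 50% at the single tested concentration, limit read from the data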
CRFR2-BP ag: agonists of human CRF-binding protein/CRF-R2 receptor complex; AID 588473; HEK293 CRF-R2/CRF-BP, calcium dye fluorescence (FLIPR); percent of saturating CRF peptide response; activation, % at 13.2 µM; actives 0.46% (n = 350,000);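 active = activation of at least 50%, plus an integration ratio under a set limit after plate pattern correction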;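 note: plate controls were neutral control wells without compound for no effect and CRF at EC100 for full effect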
NTR1 ag: activates human neurotensin receptor 1 | P30989 | activation, % at 20 µM | AID 493036 | actives 0.17% (n = 330,000) | NTR1-U2OS beta-arrestin-GFP spot imaging, agonist mode;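 active = activation at or above 40% of the spot to cytoplasm intensity ratio, with at least 20 cells analyzed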;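 note: 0% = DMSO without peptide and 100% = 100 nM NTR1 peptide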
Target sequence (P30989 whole entry, looked up): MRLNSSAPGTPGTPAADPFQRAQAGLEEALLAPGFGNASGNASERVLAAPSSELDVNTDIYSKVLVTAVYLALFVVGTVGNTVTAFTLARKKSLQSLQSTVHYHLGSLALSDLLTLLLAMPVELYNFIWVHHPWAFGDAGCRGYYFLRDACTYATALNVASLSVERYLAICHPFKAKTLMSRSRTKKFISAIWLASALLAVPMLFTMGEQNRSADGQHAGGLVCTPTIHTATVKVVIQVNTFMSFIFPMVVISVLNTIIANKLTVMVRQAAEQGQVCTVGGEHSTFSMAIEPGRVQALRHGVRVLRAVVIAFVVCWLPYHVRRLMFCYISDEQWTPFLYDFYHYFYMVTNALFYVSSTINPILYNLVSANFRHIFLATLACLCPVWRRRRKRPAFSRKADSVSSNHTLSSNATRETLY
V-ATPase pH: regulators of yeast V-ATPase proton transport; S. cerevisiae, pHLuorin cytosolic pH fluorescence; response, % at 10 µM; actives 0.37% (n = 350,000); in the data active = response mostly above about 7.3%, no sharp cut-off; inactive = mostly below about 5.4%; note: actives read high
The depositor's hits bear a star; . = no result shown.

SMILES	CRFR2-BP antag	CRFR2-BP ag	NTR1 ag	V-ATPase pH
COc1c(Cl)cc(-c2noc(C)c2C(=O)NCc2ccc3c(c2)OCO3)cc1Cl	-37	71*	2	-3
Cc1cccc(-n2ncc3c2CCCC3NC(=O)CCN2Cc3ccccc3C2=O)c1C (stereo unspecified)	24	-11	-1	2
C=CCN1C(=O)/C(=C\C=C2\N(C)c3ccccc3C2(C)C)SC1=S	-68	104*	-3	-2
NC(=NCc1ccccc1)c1cccc([N+](=O)[O-])c1	1	2	0	2
NS(=O)(=O)c1ccc2nc(NC(=O)Nc3ccc(F)cc3)sc2c1	-14	2	5	-1
O=[N+]([O-])c1ccc(C2=NN(c3ccccc3)C(c3ccco3)C2)cc1 (stereo unspecified)	-92	105*	.	-2
C(=N\Nc1nc(-c2ccccc2)cs1)/c1ccncc1	1	-2	8	-1
CCC1CCCCN1Cc1ccc(OC)c(C)c1 (stereo unspecified)	38	65*	-1	2
COc1ccc(N(CC(=O)NN=C2CCCC2)S(=O)(=O)c2ccccc2)cc1Cl	-100	80*	-1	2
CSCC[C@H](NC(=O)[C@@H]1Cc2ccccc2CN1)C(=O)NC[C@H]1CC[C@H](C(=O)O)CC1	-8	-2	-2	-1
COc1cc(/C=C2/C(=O)NN(c3cccc(C)c3)C2=O)ccc1OC(=O)c1ccco1	-234	54*	39	1
c1ccc(CNc2cccnc2)cc1	16	-2	.	0
CC1CCCCN1C(=O)CN1C(=O)NC2(CCCCC2C)C1=O (stereo unspecified)	0	8	0	-4
COc1ccc(/C=C2/SC(=S)N(NS(=O)(=O)c3ccccc3)C2=O)cc1	46	0	1	1
O=C(c1ccc2c(c1)CCN2S(=O)(=O)c1ccccc1)N1CCN(c2ccc(F)cc2)CC1	-3	8	4	14*
CNC(=O)c1c(NC(=O)c2ccc(S(=O)(=O)N3CCCc4ccccc43)cc2)sc2c1CCN(C)C2	-128	159*	13	-2
COc1cccc(-c2noc(CCCC(=O)Nc3ccc(C(N)=O)cc3)n2)c1	3	0	2	17*
CS(=O)(=O)Nc1ccc2c(c1)[C@H]1C[C@H](CC(=O)NCc3cccc(F)c3)O[C@@H](CO)[C@H]1O2	11	1	.	0
CC(=O)Nc1ccc(S(=O)(=O)N2CCC(NC(C)=O)(c3cccc(F)c3)CC2)cc1	51*	-7	-2	2
C=C1C[C@H](O[C@@H]2O[C@H](CO)[C@@H](O)[C@H](O)[C@H]2O)[C@@H]2[C@H](OC(=O)[C@H]2C)[C@H]2[C@H](C)[C@H](O)C[C@@H]12	3	-1	-2	-1
CC(C)COc1ccc(CNC(=S)Nc2ccccc2)cc1Cl	107*	4	23	-2
COCCn1c(-c2ccccc2)csc1=Nc1cccnc1	92*	0	3	0
COc1ccc(/C=C(\NC(=O)c2ccc(OC)cc2)C(=O)Nc2ccccc2C(=O)O)cc1	9	-1	1	-2
CCOc1ccc(N=c2scc(-c3ccc(OC)cc3)n2CCO)cc1	80*	0	6	1
COc1cc(-c2nnc(SCC(=O)N3c4ccccc4Sc4ccccc43)o2)cc(OC)c1OC	14	3	2	1
SMILES	CRFR2-BP antag	CRFR2-BP ag	NTR1 ag	V-ATPase pH
CC(=O)Nc1sc(N/N=C/c2ccc(C)cc2)nc1-c1ccc(C)cc1	-21	-5	0	4
Cc1cn(C2CC(OC(=O)C(C)C)C(CO)O2)c(=O)[nH]c1=O (stereo unspecified)	3	0	-3	-2
COc1ccc([C@H]2C[C@H](n3cc(-c4ccc(F)cc4)nn3)[C@@H](O)CN2C(=O)C2CCCCC2)cc1	-13	-1	.	-1
O=C(COC(=O)/C=C/c1ccccc1Cl)NCCNC(=O)COC(=O)/C=C/c1ccccc1Cl	4	0	1	3
COC(=O)[C@H]1C[C@H](O)CN1S(=O)(=O)c1ccc(Br)cc1F	5	3	1	-2
COc1cccc2cc(-c3nc4ccccc4[nH]3)c(=O)oc12	0	-1	-1	0
CCCCOc1ccc(NS(=O)(=O)c2ccc(-n3cnnn3)cc2)cc1	0	1	-1	1
CC(=O)Nc1ccc(S(=O)(=O)N(C)Cc2cnn(C)c2)cc1	-2	0	0	-1
COc1ccc(OC)c(/C=C2/Sc3ccccc3C2=O)c1	-207	197*	-4	0
Cc1cc(C)c(C)c(S(=O)(=O)N2CCSCC2)c1C	10	-5	3	-2
Cc1ccc(NC(=O)CCn2c(=O)[nH]c3ccsc3c2=O)cc1	4	-2	2	0
Cc1ccc(-c2csc(N/N=C/c3ccco3)n2)cc1	1	-1	4	1
Clc1ccc(N=c2ssnc2Cl)cc1	43	67*	2	1
O=C1S/C(=C\c2ccc(O)c([N+](=O)[O-])c2)C(=O)N1c1ccccc1Cl	55*	1	0	-2
CC(=O)Nc1sc(/C(C#N)=C/c2ccc(Cl)c(Cl)c2)nc1-c1ccc(C)cc1	-320	281*	.	-63
c1ccc(Oc2cccc(OCCCCSc3ncccn3)c2)cc1	-74	51*	3	1
Cc1ccccc1C(=O)Nc1ccc2c(C#N)c3nc4ccccc4nc3n2c1	-38	84*	0	3
COc1ccc(NC(=S)N(CCN(C)C)C(C)c2ccco2)cc1Cl (stereo unspecified)	-15	4	-1	1
O=C(COC(=O)c1c[nH]c(=O)[nH]c1=O)Nc1ccccc1F	4	0	-1	-2
CCN(CC)C(=O)CCn1nc(-c2ccc(C)cc2)c2ccccc2c1=O	-17	-3	1	-4
Cc1ccc(CN2CCN(C3CCOCC3)CC2CCO)cc1 (stereo unspecified)	80*	1	0	-3
Cc1cccc(C(C)C)c1-n1nnnc1-c1ccccc1	54*	-5	1	1
Cn1cccc1Cc1nnc(SCC(=O)N2CCN(c3ccccc3)CC2)n1-c1ccc(F)cc1	52*	-2	0	4
COc1ccc([N+](=O)[O-])cc1NCc1ccccc1	98*	-4	-1	1
